The source of these data is PubChem BioAssay (EPA / NIEHS).

Values joined by “and” are separate entries in the source; they are usually repeats but may differ in a detail not shown here. Identical values can stand only once. Where a structure was tested more than once in an assay, its records may differ in their call. Active and inactive are the calls of the source. Rule for the calls: active = hit-call score of the fitted dose curve at least 0.9, where 1 is the maximum; inactive = score below 0.9.

Read-out in this assay: Interleukin-8 (IL8), CXCL8 (gene 3576)
Briefly: BSK_IMphg_IL8: BioMAP Diversity Plus: IMphg Assay for Interleukin-8 (IL8) Biomarker Activity (AID 2284277). Particulars: primary human endothelial cells with macrophages. The procedure:
BSK_IMphg is a cell-based, multiplexed-readout assay that uses venular endothelial cells and macrophages, a human vascular primary cell, with measurements taken at 24 hours after chemical dosing in a microplate: 96-well plate.BSK_IMphg_IL8 is an assay component measured in the BSK_IMphg assay. It measures IL-8 antibody related to regulation of gene expression using ELISA technology.Data from the assay component BSK_IMphg_IL8 was analyzed at the endpoint, BSK_IMphg_IL8, in the positive analysis fitting direction relative to DMSO as the negative control and baseline of activity. Using a type of binding reporter, gain or loss-of-signal activity can be used to understand protein changes. To generalize the intended target to other relatable targets, this assay endpoint is annotated to the 'cytokine' intended target family, where the subfamily is 'interleukins'.
The levels of cell surface (or secreted, indicated by the prefix "s") biomarker endpoints were measured by ELISA. Overt cytotoxicity to cells in confluent adherent cultures (all systems other than the BT system) was assessed by measuring total protein levels using sulforhodamine B (SRB) staining in parallel cultures at the time of biomarker measurements, indicated as SRB endpoints. For proliferation assays for adherent cell types, individual cell types are cultured at sub-confluence and relative cell numbers quantified by SRB staining at time points optimized for each system (48 h: 3C and CASM3C systems; 72 h: BT and HDF3CGF systems; 96 h: SAg system). SRB was performed by staining cells with 0.1% SRB after fixation with 10% TCA and reading wells at 560 nm.Viability and proliferation of PBMC (T cells) was quantified by Alamar Blue reduction for the SAg and BT systems. For PBMC viability (referred to as PBMC Cytotoxicity within the assay endpoint names), cells were plated (75,000/well in a 96-well plate) and then chemical samples added for 1 h before addition of activators, SEB and TSST-1 (20 ng/mL final concentration each). Cells were incubated for 90 h. Then, Alamar Blue (20 uL/well) (Invitrogen, Cat DAL1100) was added for 6 h, and the plates were read with a fluorescence microplate reader at 546/580 nm (excitation/emission). For PBMC proliferation, cells were plated and activated as above but incubated for only 16 h prior to addition of Alamar Blue. Plates were read after 6 h.
Turning to `CCN(CCO)S(=O)(=O)C(F)(F)C(F)(F)C(F)(F)C(F)(F)C(F)(F)C(F)(F)C(F)(F)C(F)(F)F`, the AC50 is 50.9 µM (active) and the outcome was inactive.
Consider `O=C(O)CCC(F)(F)C(F)(F)C(F)(F)F`, for which the result was inactive.
`NCC(F)(F)C(F)(F)C(F)(F)C(F)(F)C(F)(F)C(F)(F)F`: the outcome was inactive.
Turning to `OCC(F)(F)C(F)(F)C(F)(F)C(F)(F)C(F)(F)C(F)(F)CO`, the outcome was inactive.
On to `NC(=O)C(F)(F)C(F)(F)C(F)(F)C(F)F`, for which the result was inactive.
On to `FC(F)(F)C(F)(F)C(F)(F)C(F)(F)C(F)(F)C(F)(F)CC[Si](Cl)(Cl)Cl`, for which the result was inactive.
With `O=C(O)CCC(F)(F)C(F)(F)C(F)(F)C(F)(F)C(F)(F)C(F)(F)C(F)(F)F`, the AC50 was 1.98 µM (active) and 2.14 µM (active).
As for `O=C(F)C1(F)C(F)(F)C(F)(F)C(F)(F)C(F)(F)C1(F)F`, the result was inactive.
Take `CNS(=O)(=O)C(F)(F)C(F)(F)C(F)(F)C(F)(F)C(F)(F)C(F)(F)C(F)(F)C(F)(F)F`: the AC50 is 14.5 µM (active) and the result was inactive.
As for `O=C(Cl)C(F)(F)C(F)(F)C(F)(F)C(F)(F)C(F)(F)C(F)(F)F`, the AC50 was 15.8 µM (active) and 21.5 µM (active); the outcome was inactive.
Turning to `C=CC(=O)OCCC(F)(F)C(F)(F)C(F)(F)C(F)(F)F`, the result was inactive.
Take `C[Si](Cl)(Cl)CCC(F)(F)C(F)(F)C(F)(F)C(F)(F)C(F)(F)C(F)(F)F`: the outcome was inactive.
For the compound `CN(C(=O)C(F)(F)C(F)(F)C(F)(F)F)[Si](C)(C)C`, the outcome was inactive.
Take `O=C(O)C(F)(F)C(F)(F)C(F)(F)C(=O)O`: the outcome was inactive.
Turning to `C=CC(=O)OCC(F)(F)C(F)(F)C(F)(F)C(F)(F)C(F)(F)C(F)(F)C(F)(F)C(F)F`, the result was inactive.
Turning to `O=S(=O)(Cl)C(F)(F)C(F)(F)C(F)(F)C(F)(F)C(F)(F)C(F)(F)C(F)(F)C(F)(F)F`, the result was inactive and the AC50 was 36.7 µM (active).
Regarding `O=C(O)C(F)(F)OC(F)(F)C(F)(F)OC(F)(F)C(F)(F)OC(F)(F)F`, the result was inactive; the AC50 was 5.47 µM (active) and 14.2 µM (active).
Take `OC(O)C(F)(F)C(F)(F)F`: the outcome was inactive.
As for `OCC(O)CC(F)(F)C(F)(F)C(F)(F)C(F)(F)F` (stereo not given), the outcome was inactive.
On the same count and under the same terms, for `O=S(=O)(O)CCC(F)(F)C(F)(F)C(F)(F)C(F)(F)C(F)(F)C(F)(F)C(F)(F)C(F)(F)F` the value was “inactive”.
As to `NCC(F)(F)C(F)(F)C(F)(F)C(F)(F)C(F)(F)C(F)(F)C(F)(F)C(F)(F)F`, the result was inactive.
On to `C=C(C)C(=O)OCC(F)(F)C(F)(F)C(F)(F)C(F)F`, for which the outcome was inactive.
Consider `O=C(O)C(F)(F)C(F)(F)C(F)(F)OC(F)(C(F)(F)F)C(F)(F)F`, for which the AC50 was 16.1 µM (active) and the outcome was inactive.
For `NC(=O)C(F)(F)C(F)(F)C(F)(F)C(F)(F)C(N)=O`, the outcome was inactive.
Regarding `OCCCCC(F)(F)C(F)(F)C(F)(F)C(F)(F)F`, the result was inactive.
Regarding `NC(O)(C(F)(F)F)C(F)(F)F`, the outcome was inactive.
In the case of `NS(=O)(=O)C(F)(F)C(F)(F)C(F)(F)C(F)(F)C(F)(F)C(F)(F)F`, the half-maximal activity concentration (AC50) is 16.3 µM (active) and 8.64 µM (active).
For the compound `CCOC(=O)CC(=O)C(F)(F)C(F)(F)F`, the result was inactive.
Regarding `NC(=O)C(F)(F)C(F)(F)C(F)(F)C(F)(F)C(F)(F)C(F)(F)C(F)(F)F`, the result was inactive.
For `COC(F)(C(F)F)C(F)(F)F` (stereo not given), the outcome was inactive.
On the same count and under the same terms, for `CO[Si](C)(CCC(F)(F)C(F)(F)C(F)(F)C(F)(F)C(F)(F)C(F)(F)F)OC` the value was “inactive”.
Regarding `OCC(O)CC(F)(F)C(F)(F)C(F)(F)C(F)(F)C(F)(F)C(F)(F)C(F)(F)C(F)(F)F` (stereo not given), the result was inactive.
On to `OCCCC(F)(F)C(F)(F)C(F)(F)C(F)(F)C(F)(F)C(F)(F)C(F)(F)C(F)(F)F`, for which the outcome was inactive.
As to `OCC(F)(F)C(F)(F)C(F)(F)C(F)(F)C(F)(F)C(F)(F)C(F)(F)C(F)(F)CO`, the AC50 was 48.8 µM (active) and 48.9 µM (active).
